Among all 96,000 compounds or so, about 20,000 (21%) were called active. Only a sample is shown. Unmarked numbers belong to inactive results.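 How the source made its calls: active means CYP2C19 inhibition above a set limit at 5 µM in the primary screen (cut at about 50% in these data); inactive means the rest.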
Each compound was assayed against Cytochrome P450 2C19 (Homo sapiens) (UniProt P33261) (assay: blockers of cytochrome P450 2C19 activity – biochemical, luminescence, ADME assay, primary screen (AID 778;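 further: plate controls were negative control wells for no effect and 2.5 mM tranylcypromine positive control for full effect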)). Conditions: CYP2C19 Supersomes, luciferin-H EGE luminescence, 30 min; at 5 µM; hits give high values.
Cytochrome P450 2C19 (Homo sapiens), sequence (P33261 whole entry, looked up): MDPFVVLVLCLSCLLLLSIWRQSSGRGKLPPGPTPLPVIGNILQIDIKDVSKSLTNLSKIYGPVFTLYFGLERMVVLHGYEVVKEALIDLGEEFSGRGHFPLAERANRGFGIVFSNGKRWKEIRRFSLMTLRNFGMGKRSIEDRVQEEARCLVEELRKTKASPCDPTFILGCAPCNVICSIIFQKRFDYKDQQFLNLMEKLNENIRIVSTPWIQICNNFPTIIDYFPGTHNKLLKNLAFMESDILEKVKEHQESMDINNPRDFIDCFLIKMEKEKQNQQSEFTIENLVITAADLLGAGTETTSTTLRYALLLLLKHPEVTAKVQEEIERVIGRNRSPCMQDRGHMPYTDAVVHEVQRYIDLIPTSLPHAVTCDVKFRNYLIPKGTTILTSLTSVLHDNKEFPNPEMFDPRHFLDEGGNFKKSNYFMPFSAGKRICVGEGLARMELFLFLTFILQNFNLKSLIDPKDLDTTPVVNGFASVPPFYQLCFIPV

Point of comparison: `CCOC(=O)C1CCN(C(=O)c2oc3ccc(S(=O)(=O)N4CCCCCC4)cc3c2C)CC1`, inhibition 40.4%. Against it:
- c1ccc2c(c1)C(=NC1CCCCC1)NC2=NC1CCCCC1 — lower, 4.5%
- O=C(Nc1cccc(OCC(=O)N2CCOCC2)c1)C1CCCCC1 — lower, -9.5%
- CN(C)CCCNc1c2c(c(C#N)c3nc4ccccc4n13)CCC2 — lower, 0%
- CCOC(=O)N1CCC(Nc2c(NCCN3CCN(c4cccc(Cl)c4)CC3)c(=O)c2=O)CC1 — lower, 2.4%
- O=S(=O)(N/N=C\c1cccn1-c1ccccc1)c1ccc2ccccc2c1 — higher, 49.7%
- CCCCn1c(SCC(=O)NCCc2ccc(OC)c(OC)c2)nc2c1c(=O)n(C)c(=O)n2C — lower, -14.1%
- CCCC(=O)Nc1cc(OCC)c(NC(=O)NC2CCCCC2)cc1OCC — lower, 10.5%
- CCC(C)(NC(=O)c1ccccn1)C(=O)NC1CCCCC1 (stereo not drawn) — lower, 17.6%
- Cc1noc(C)c1C(=O)N(CC(=O)NC1CCCC1)Cc1ccccc1F — lower, -7.6%
- Cc1ccc(C(C(=O)NC2CCCC2)N(Cc2ccco2)C(=O)CCC(=O)Nc2ccccn2)cc1 (stereo not drawn) — lower, 10.6%
- O=C1CCCC(O)=C1C=NCCc1ccccc1 — lower, 12.8%
- CC(CCO)Nc1nc2c([nH]1)c(=O)n(C)c(=O)n2C (stereo not drawn) — lower, 0.9%
- Cn1c2c(c(=O)n(C)c1=O)C(c1ccc(O)cc1)Nc1ccccc1O2 (stereo not drawn) — lower, 2%
- CCOc1[nH]n(-c2ccc(Cl)cc2)c(=O)c1C=Nc1ccc(O)cc1 — lower, 13.5%
- CCCN1CCN(C(=O)Cn2ncc3ccccc32)CC1 — lower, 12.6%
- CN(C(=O)c1ccno1)c1nnc(-c2cccnc2)s1 — lower, -0.7%
- COCCN(C(=O)c1ccco1)c1nnc(-c2ccc(OC)cc2)s1 — lower, 24%
- Cc1nnc(SCCCn2c(N3CCCCC3)nc3c2c(=O)[nH]c(=O)n3C)s1 — lower, 22.6%
- Cc1cccc(NC(=O)COc2ccc(Br)cc2C)n1 — lower, 5%
- Cc1ccc(O)c(NC(=O)COc2cc(C)ccc2C)c1 — lower, -2.7%
- CN1CCN(S(=O)(=O)c2ccc3[nH]cc(C(=O)O)c(=O)c3c2)CC1 — lower, 3.6%
- CCNC(=S)Nc1cccc(Cl)c1C — higher, 48%
- Clc1ccccc1CSc1nnc(-c2ccco2)c(-c2ccco2)n1 — lower, 31.1%
- Nc1nc(SCc2ccccc2Cl)n[nH]1 — lower, 0.1%
- Cc1ccc(CS(=O)(=O)CCC(=O)NC2CC2)cc1 — lower, 9.7%
- COc1ccc(CNC(=O)CCn2cccc2)cc1 — lower, 35%
- COc1ccc(OCC(=O)NCCc2ccc(S(N)(=O)=O)cc2)cc1 — lower, 19.4%
- O=C(NCCN=C1NS(=O)(=O)c2ccccc21)c1ccc(S(=O)(=O)N2CCOCC2)cc1 — lower, -2%
- O=C1CCCC2=C1C(c1ccccc1)n1c(s/c(=C/c3cccc(F)c3)c1=O)=N2 (stereo not drawn) — lower, 34.6%
- O=C(Nc1nnc(SCc2ccccc2)s1)c1ccco1 — lower, 2.5%
- COc1ccc2c(CC(=O)Nc3nnc(C4CC4)s3)coc2c1 — lower, 12.6%
- CCOc1ccc(CN(Cc2ccco2)C(c2cccs2)c2nnnn2C(C)(C)C)cc1 (stereo not drawn) — higher, 47.8%
- COc1ccc(CN(Cc2ccco2)S(=O)(=O)c2ccc(S(=O)(=O)N3CCCC3)cc2)cc1 — lower, 38.7%
- CCOc1nnc(C)c2c(C)n(-c3cccc(Cl)c3)nc12 — higher, 45.7%
- Cc1cc(=O)n(C)c(=O)n1CCCNc1ccccc1 — lower, 18.5%
- CC(=O)c1sc(NC(=O)c2cccc3ccccc23)nc1C — lower, -21.9%
- COc1ccccc1N1CCN(C(=O)c2cc(-c3ccc(Br)cc3)on2)CC1 — lower, -2.9%
- COc1ccccc1N1CCN(C(=O)c2ccc(S(=O)(=O)N3CCCCC3)cc2)CC1 — lower, 28.3%
- CC1=NN(C(=O)c2ccccc2Br)C(O)(c2cccnc2)C1 (stereo not drawn) — lower, 16.7%
- Cc1ccc(NC(=O)N2CCC(O)(c3cccnc3)CC2)cc1 — lower, 2.2%
- CC(c1ccccn1)N(CCN(C)C)C(=S)Nc1ccccc1F (stereo not drawn) — lower, 13.7%
- Cc1cc2c(c(=O)n1C)C(C(C)C)C(C#N)=C(N)O2 (stereo not drawn) — lower, 3.4%
- CCCCN(C)C(=O)C1CCN(Cc2ccccn2)CC1 — lower, -6.2%
- COc1ccc(C2CC(=O)C=C(NCC3CCCO3)C2)cc1 (stereo not drawn) — lower, 19.6%
- CCOc1cccc(-c2nn3c(-c4ccccn4)nnc3s2)c1 — lower, -1.6%
- COc1ccc(-c2nn3c(-c4ccccc4)nnc3s2)cc1OC — lower, 0.9%
- CC(C)(C)n1c(=O)[nH]c2c(c1=O)CCC2 — lower, -16.7%
- O=C(O)C1CCN(S(=O)(=O)N2CCOCC2)CC1 — lower, -3%
- O=C1c2ccccc2C(=O)N1CC1c2ccccc2CCN1S(=O)(=O)c1ccccc1 (stereo not drawn) — lower, 36.9%
- O=C(CN(CC1CCCO1)C(=O)CNS(=O)(=O)c1ccccc1)NCc1ccccc1 (stereo not drawn) — lower, 4.5%

`CCOc1ccccc1N(CC(=O)NC1CCCCC1)C(=O)CCCC(=O)Nc1ccccn1` was tested, and the inhibition was 68.9% (active).
With `O=C(CCCC(=O)N(CC(=O)NC1CCCC1)Cc1ccccc1Cl)Nc1ccccn1` the inhibition was 77.5% (active).
`Cc1nnc(N(Cc2ccco2)C(=O)c2ccno2)s1` was tested, and the inhibition was 80.5% (active).
For `CCCn1nnnc1NC(=O)COc1ccc(Cl)cc1C`, the inhibition was 70.2% (active).
`Cc1cc(C)nc(SCc2ccccc2C#N)n1` was tested, and the inhibition was 50.2% (active).
With `CCCCCNC(=O)Cc1ccc(OC)cc1` the inhibition was 92.4% (active).
`CS(=O)(=O)Nc1cccc(C2=NN(S(=O)(=O)c3ccccc3)C(c3cccs3)C2)c1` (stereo not drawn) was tested, and the inhibition was 72.2% (active).
For `CCOc1ccc(CN(Cc2ccco2)S(=O)(=O)c2ccc(-n3cnnn3)c(OC)c2)cc1`, the inhibition was 57.7% (active).
With `COc1ccccc1N1CCN(C(=O)c2c(-c3c(Cl)cccc3Cl)noc2C)CC1` the inhibition was 78.9% (active).
With `CC1=NN(C(=O)Cc2ccc(C)cc2)C(O)(c2cccnc2)C1` (stereo not drawn) the inhibition was 62.6% (active).
With `COc1cc(-c2nn3c(-c4cccc(C)c4)nnc3s2)cc(OC)c1OC` the inhibition was 79.2% (active).
With `O=S(=O)(NCC1OCCc2ccccc21)c1ccccc1` (stereo not drawn) the inhibition was 53.6% (active).

— PubChem BioAssay AID778 (Sanford-Burnham Center for Chemical Genomics, 2007)
